Experimental data reported in PubChem BioAssay (EPA / NIEHS).
“And” between values parts separate entries of the source, which are not always exact repeats. Identical values can stand only once. The source holds several records for some structures; these can differ, active in one and inactive in another. The source made the active and inactive calls. The calls were made as follows: active = hit-call score of the fitted dose curve at least 0.9, where 1 is the maximum; inactive = score below 0.9.

Assay: BSK_4H_Eotaxin3: BioMAP Diversity Plus: 4H Assay for Eotaxin 3 Biomarker Activity (AID 2283000)
Details: primary human endothelial cells (HUVEC); actives raise or lower the signal
Experimental: BSK_4H is a cell-based, multiplexed-readout assay that uses umbilical vein endothelium, a human vascular primary cell, with measurements taken at 24 hours after chemical dosing in a 96-well plate.BSK_4H_Eotaxin3 is an assay component measured in the BSK_4H assay. It measures Eotaxin-3 antibody related to regulation of gene expression using ELISA technology.Data from the assay component BSK_4H_Eotaxin3 was analyzed into 1 assay endpoint. This assay endpoint, BSK_4H_Eotaxin3, was analyzed with bidirectional fitting relative to DMSO as the negative control and baseline of activity. Using a type of binding reporter, gain or loss-of-signal activity can be used to understand changes in the signaling as they relate to the gene CCL26. Furthermore, this assay endpoint can be referred to as a primary readout, because this assay has produced multiple assay endpoints where this one serves a signaling function. To generalize the intended target to other relatable targets, this assay endpoint is annotated to the cytokine intended target family, where the subfamily is chemotactic factor.
The levels of cell surface (or secreted, indicated by the prefix "s") biomarker endpoints were measured by ELISA. Overt cytotoxicity to cells in confluent adherent cultures (all systems other than the BT system) was assessed by measuring total protein levels using sulforhodamine B (SRB) staining in parallel cultures at the time of biomarker measurements, indicated as SRB endpoints. For proliferation assays for adherent cell types, individual cell types are cultured at sub-confluence and relative cell numbers quantified by SRB staining at time points optimized for each system (48 h: 3C and CASM3C systems; 72 h: BT and HDF3CGF systems; 96 h: SAg system). SRB was performed by staining cells with 0.1% SRB after fixation with 10% TCA and reading wells at 560 nm.Viability and proliferation of PBMC (T cells) was quantified by Alamar Blue reduction for the SAg and BT systems. For PBMC viability (referred to as PBMC Cytotoxicity within the assay endpoint names), cells were plated (75,000/well in a 96-well plate) and then chemical samples added for 1 h before addition of activators, SEB and TSST-1 (20 ng/mL final concentration each). Cells were incubated for 90 h. Then, Alamar Blue (20 uL/well) (Invitrogen, Cat DAL1100) was added for 6 h, and the plates were read with a fluorescence microplate reader at 546/580 nm (excitation/emission). For PBMC proliferation, cells were plated and activated as above but incubated for only 16 h prior to addition of Alamar Blue. Plates were read after 6 h.
For `COP(=O)(OC)OC(Br)C(Cl)(Cl)Br` (stereo not given), the AC50 was 33.2 µM (active).
For `CCCOc1nn(C(=O)NS(=O)(=O)c2ccccc2C(=O)OC)c(=O)n1C`, the outcome was “inactive”.
For `CC(C)N(C(=O)SCC(Cl)=C(Cl)Cl)C(C)C`, the AC50 was 32 µM (active).
In the case of `CCCOCC(=Nc1ccc(Cl)cc1C(F)(F)F)n1ccnc1`, the AC50 is reported as 34.4 µM (active).
With `CC1(C(=O)Nc2ccc(O)c(Cl)c2Cl)CCCCC1` the outcome was “inactive”.
With `CC(Oc1cccc(Cl)c1)C(=O)O` (stereo not given) the outcome was “inactive”.
With `CC(C1CC1)C(O)(Cn1cncn1)c1ccc(Cl)cc1` (stereo not given) the outcome was “inactive”.
With `C#CCC1=C(C)C(OC(=O)C2C(C=C(C)C)C2(C)C)CC1=O` (stereo not given) the outcome was “inactive”.
With `CCOP(=S)(OCC)SCCSCC` the outcome was “inactive”.
With `CCC(=NOC/C=C/Cl)C1=C(O)CC(C2CCOCC2)CC1=O` (stereo not given) the outcome was “inactive”.
With `S=C1NCCN1` the outcome was “inactive”.
In the case of `CCCCN(CC)c1c([N+](=O)[O-])cc(C(F)(F)F)cc1[N+](=O)[O-]`, the outcome is reported as “inactive”.
For `CC1=NNC(=O)N(/N=C/c2cccnc2)C1`, the outcome was “inactive”.
With `C[N+]1(C)CCCCC1` the outcome was “inactive”.
In the case of `Cc1cc(C2CC2)nc(Nc2ccccc2)n1`, the AC50 is reported as 9.49 µM (active).
In the case of `C#CC(C)(C)NC(=O)c1cc(Cl)cc(Cl)c1`, the outcome is reported as “inactive”.
In the case of `CCOP(=S)(Oc1cnc(C(C)(C)C)nc1)OC(C)C` (stereo not given), the AC50 is reported as 31.9 µM (active).
With `CCOP(=S)(OCC)Oc1ccc2c(C)c(Cl)c(=O)oc2c1` the outcome was “inactive”.
For `CCOP(=S)(OCC)Oc1cc(C)nc(C(C)C)n1`, the outcome was “inactive”.
For `CCC(=O)Nc1ccc(Cl)c(Cl)c1`, the outcome was “inactive”.
With `N#CSCSC#N` the AC50 was 6.94 µM (active).
In the case of `CCOC(=O)COc1cc(-c2nn(C)c(OC(F)F)c2Cl)c(F)cc1Cl`, the outcome is reported as “inactive”.
In the case of `CNC(=O)ON=C(SC)C(=O)N(C)C`, the outcome is reported as “inactive”.
With `Cc1nn(-c2cc(NS(C)(=O)=O)c(Cl)cc2Cl)c(=O)n1C(F)F` the outcome was “inactive”.
In the case of `CON=C(C(=O)OC)c1ccccc1CON=C(C)c1cccc(C(F)(F)F)c1`, the AC50 is reported as 2.78 µM (active).
With `CN(C)[C@@H]1C(=O)C(C(N)=O)=C(O)[C@@]2(O)C(=O)C3=C(O)c4c(O)cccc4[C@@](C)(O)[C@H]3[C@H](O)[C@@H]12` the AC50 was 33 µM (active) and the outcome was “inactive”.
With `O=[N+]([O-])c1cc(C(F)(F)F)c(Cl)c([N+](=O)[O-])c1Nc1ncc(C(F)(F)F)cc1Cl` the AC50 was 1.39 µM (active) and 3.07 µM (active).
In the case of `CN1COCN(Cc2cnc(Cl)s2)C1=N[N+](=O)[O-]`, the outcome is reported as “inactive”.
For `CSc1nc(NC(C)C)nc(NC(C)C)n1`, the outcome was “inactive”.
In the case of `CCc1cccc(C)c1N(C(=O)CCl)C(C)COC` (stereo not given), the outcome is reported as “inactive”.
For `COc1ccc(C(=CC(=O)N2CCOCC2)c2ccc(Cl)cc2)cc1OC`, the outcome was “inactive”.
In the case of `Cc1ccn2nc(S(=O)(=O)Nc3c(F)cccc3F)nc2n1`, the outcome is reported as “inactive”.
For `O=C(O)c1cc(Oc2ccc(C(F)(F)F)cc2Cl)ccc1[N+](=O)[O-]`, the outcome was “inactive”.
With `CNC(=O)ON=C(C)SC` the outcome was “inactive”.
In the case of `Nc1c(Cl)cc([N+](=O)[O-])cc1Cl`, the outcome is reported as “inactive”.
In the case of `CC[C@H](C)[C@H]1O[C@]2(C=C[C@@H]1C)C[C@@H]1C[C@@H](C/C=C(\C)[C@@H](O[C@H]3C[C@H](OC)[C@@H](O[C@H]4C[C@H](OC)[C@@H](NC)[C@H](C)O4)[C@H](C)O3)[C@@H](C)/C=C/C=C3\CO[C@@H]4[C@H](O)C(C)=C[C@@H](C(=O)O1)[C@]34O)O2`, the AC50 is reported as 5.75 µM (active).
With `O=c1ccc(=O)[nH][nH]1` the outcome was “inactive”.
For `CCc1cccc(CC)c1N(COC)C(=O)CCl`, the AC50 was 22.4 µM (active).
For `CCC(CC)Nc1c([N+](=O)[O-])cc(C)c(C)c1[N+](=O)[O-]`, the outcome was “inactive”.
